This note sets out measurements from PubChem BioAssay (EPA / NIEHS).

Records with an inconclusive call do not appear. Active and inactive are the calls of the source. How the source made its calls, unless noted: active means hit-call score of the fitted dose curve at least 0.9, where 1 is the maximum; inconclusive means response in the unintended direction; inactive means score below 0.9.

Assay [1] is described as follows: TOX21_p53_BLA_p2_viability: Viability Assessment in the Tox21 HCT-116 p53 Agonism Beta-lactamase Assay, Phase 2 (AID 2283591).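 Further: compound exposure lasted 16 h at 37 °C; actives lower the ATP signal meaning cytotoxicity.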 In outline: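 HCT116 p53-bla cells, 4000/well, dosed after 5 h plating (217-fold dilution of DMSO stocks) and incubated 16 h at 37C. Viability taken as cellular ATP by CellTiter-Glo luminescence after 30 min RT; signal loss marks cytotoxicity.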

For assay [2], the target named is Cellular tumor antigen p53 (Homo sapiens) (UniProt P04637). Description: TOX21_p53_BLA_p2_ratio: Tox21 HCT-116 p53 Agonism Beta-lactamase Assay, Ratio, Phase 2 (AID 2283592). In outline:
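Cleaved-to-uncleaved substrate ratio (460 vs 530 nm) measured in HCT116 cells with an inducible beta-lactamase reporter linked to p53 activity. Compounds incubated 16 h at 37C before 2 h room-temperature CCF4-AM loading.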

For assay [3] the target is unchanged. Nature of the assay: TOX21_p53_BLA_p3_ratio: Tox21 HCT-116 p53 Agonism Beta-lactamase Assay, Ratio, Phase 3 (AID 2283596). In outline:
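Cells were seeded at 4000/well, rested 5 h at 37C, then dosed with DMSO compound solutions (217-fold dilution) for 16 h. CCF4-AM substrate was loaded for 2 h at room temperature, and the 460/530 nm emission ratio was fitted for gain of signal versus DMSO.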

The nature of assay [4]: TOX21_p53_BLA_p4_viability: Viability Assessment in the Tox21 HCT-116 p53 Agonism Beta-lactamase Assay, Phase 4 (AID 2283597).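 Further: hits lower the luminescence signal meaning cytotoxicity.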 In outline: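 Viability is taken as cellular ATP: after 16 h compound exposure of HCT116 cells and a 2 h room-temperature CCF4-AM substrate step, CellTiter-Glo reagent is added and luminescence is measured 30 min later.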
In assay [5] the target is Cellular tumor antigen p53 (Homo sapiens) (UniProt P04637). Nature of the assay: TOX21_p53_BLA_p5_ratio: Tox21 HCT-116 p53 Agonism Beta-lactamase Assay, Ratio, Phase 5 (AID 2283599). Put shortly: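 HCT-116 p53-bla cells (4000/well) plated 5 h, dosed with compound (217-fold DMSO dilution) for 16 h at 37 C; CCF4-AM substrate 2 h at room temperature. Activity is the 460/530 nm emission ratio (405 nm excitation), fitted in gain-of-signal direction versus DMSO.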

Assay [6] is described as follows: TOX21_p53_BLA_p5_viability: Viability Assessment in the Tox21 HCT-116 p53 Agonism Beta-lactamase Assay, Phase 5 (AID 2283600). In outline:
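Viability is taken from cellular ATP content, measured by luciferase luminescence in the same wells after the beta-lactamase ratio read. Cells are seeded at 4000 per well and exposed to DMSO-dissolved compounds, diluted 217-fold, for 16 h.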

Assay [7] concerns the target Cellular tumor antigen p53 (Homo sapiens) (UniProt P04637). Description: TOX21_p53_BLA_p4_ratio: Tox21 HCT-116 p53 Agonism Beta-lactamase Assay, Ratio, Phase 4 (AID 2283601). In outline: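 HCT-116 p53 beta-lactamase reporter cells (4000/well) preincubated 5 h, then compound (217-fold dilution of DMSO stock) for 16 h at 37C. CCF4-AM substrate added 2 h at room temperature; 460/530 nm emission ratio fitted upward versus DMSO.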

In assay [8] the target is PGR (gene 5241) (UniProt P06401). Nature of the assay: TOX21_PR_BLA_Followup_Antagonist_ratio: Tox21 HEK293 Progesterone Receptor (PR) Antagonism Beta-lactamase Follow-Up Assay, Ratio (AID 2283934).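 Further: PR-UAS-bla HEK293T cells stimulated with 1 nM R5020 agonist for 16 hr.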 In outline:
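Measured in PR-UAS-bla HEK293T cells co-treated with compound and 1 nM promegestone for 16 hr; beta-lactamase ratio read after 2 h FRET substrate loading, with parallel CellTiter-Glo cytotoxicity.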

Assay [9] can be described thus: TOX21_PR_BLA_Followup_Agonist_viability: Viability Assessment in the Tox21 HEK293 Progesterone Receptor (PR) Agonism Beta-lactamase Follow-Up Assay (AID 2283935).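 Further: signal loss means lower viability so actives are cytotoxic.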 Put shortly: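 Viability is read as CellTiter-Glo luminescence, where loss of signal indicates cytotoxicity. The cells are PR-UAS-bla HEK293T given compounds for 16 hr at 37C and 5% CO2, in the same wells used for the bla readout.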

Assay [10] can be described thus: TOX21_PR_BLA_Followup_Antagonist_viability: Viability Assessment in the Tox21 HEK293 Progesterone Receptor (PR) Antagonism Beta-lactamase Follow-Up Assay (AID 2283936).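 Further: cells exposed to compound with R5020 agonist for 16 h; hits lower the luminescence signal meaning cytotoxicity.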 In outline:
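PR-UAS-bla HEK293T cells in medium with 2% charcoal-stripped FBS were treated with compounds plus R5020 for 16 hr at 37C. After the beta-lactamase read, CellTiter-Glo was added to the same wells and luminescence read after 30 min at room temperature.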

The target of assay [11] is PGR (gene 5241) (UniProt P06401). Description: TOX21_PR_LUC_Followup_Antagonist: Tox21 HEK293 Progesterone Receptor (PR) Antagonism Luciferase Follow-Up Assay (AID 2283938).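 Further: curve fitted upward as signal gain over DMSO baseline despite antagonist label.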 In outline: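 A follow-up to the PR bla screen using HEK293-PR-A-luc cells, multiplexed with cell viability to flag cytotoxicity. Reporter luminescence after 16 h compound exposure was analysed relative to DMSO.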

The nature of assay [12]: CCTE_Harrill_HTTr_Viability_MCF7: CCTE's 6-hour Cell Viability Assessment for the High-Throughput Transcriptomics (HTTr) Platform, in MCF-7 cells cultured in DMEM + 10% fetal bovine serum, Harrill Lab (AID 2284010; active means hit-call score of the fitted dose curve at least 0.9, where 1 is the maximum; inactive means score below 0.9). Put shortly: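 Eight-point concentration series, six-hour exposure. Propidium iodide exclusion imaged to assess membrane integrity as a cytotoxicity readout; bidirectional fitting was done with DMSO as negative control and activity baseline.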

Assay [13] can be described thus: CCTE_Harrill_HTTr_Apoptosis_MCF7: CCTE's 6-hour Apoptosis Assessment for the High-Throughput Transcriptomics (HTTr) Platform, in MCF-7 cells cultured in DMEM + 10% fetal bovine serum, Harrill Lab (AID 2284011; active means hit-call score of the fitted dose curve at least 0.9, where 1 is the maximum; inactive means score below 0.9). In outline: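 Cells are dosed with test chemicals at eight concentrations and imaged 6 hours later for caspase-3/7 activity using a green fluorogenic detection reagent. Activity is fitted in both directions against DMSO controls.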

Assay [14] in a line: CCTE_Harrill_HTTr_CellCount_MCF7: CCTE's Cell Proliferation Assessment for the High-Throughput Transcriptomics (HTTr) Platform, Harrill Lab (AID 2284012).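 Further: count of Hoechst-stained nuclei per well by high-content imaging in MCF-7 cells; cells exposed to compound for six hours; intended direction is loss of nuclei count meaning fewer cells.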 Put shortly:
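For this full-screen endpoint, MCF-7 cultures received eight compound dilutions for six hours. Well nuclei counts from Hoechst imaging were analyzed relative to DMSO.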

Assay [15] deals with Estrogen receptor (Homo sapiens) (UniProt P03372). Nature of the assay: CCTE_Deisenroth_AIME_96WELL_LUC_Active: CCTE's 96-well Estrogen Receptor Transactivation Assay with AIME metabolic competence (ERTA luciferase; metabolism positive), Deisenroth Lab (AID 2284023). In outline:
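Metabolism-positive mode: induced rat hepatic S9 in alginate microspheres conditions test solutions (0.002 - 200 uM, 10 points) for 2 hours. VM7Luc4E2 ER luciferase reporter cells then exposed 24 h; positive-direction fit against 17beta-estradiol, n=4 typical.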

Assay [16] has the same target. Nature of the assay: CCTE_Deisenroth_AIME_96WELL_LUC_Inactive: CCTE's 96-well Estrogen Receptor Transactivation Assay without AIME metabolic competence (ERTA luciferase; metabolism negative), Deisenroth Lab (AID 2284025). Put shortly: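 Metabolism-negative arm: chemicals (0.002–200 uM, 10 points) incubated 2 h with alginate-water microspheres, then medium moved onto VM7Luc4E2 cells for 24 h luciferase read-out. Positive direction vs 17beta-estradiol; n≥4 experiments.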

Sequence of Cellular tumor antigen p53 (Homo sapiens) (P04637 whole entry, looked up): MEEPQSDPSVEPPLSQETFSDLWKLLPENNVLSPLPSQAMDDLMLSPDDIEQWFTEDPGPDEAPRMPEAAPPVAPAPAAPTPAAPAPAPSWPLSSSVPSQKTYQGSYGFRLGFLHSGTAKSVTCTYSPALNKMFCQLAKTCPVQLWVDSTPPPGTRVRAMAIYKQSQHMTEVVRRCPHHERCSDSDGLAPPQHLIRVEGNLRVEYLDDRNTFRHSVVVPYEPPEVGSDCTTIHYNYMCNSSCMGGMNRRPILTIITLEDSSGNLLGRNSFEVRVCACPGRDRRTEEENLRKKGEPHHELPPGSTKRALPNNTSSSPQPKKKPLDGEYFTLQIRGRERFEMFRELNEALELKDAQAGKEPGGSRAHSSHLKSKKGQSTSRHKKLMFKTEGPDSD
Sequence of PGR (gene 5241) (P06401 whole entry, looked up): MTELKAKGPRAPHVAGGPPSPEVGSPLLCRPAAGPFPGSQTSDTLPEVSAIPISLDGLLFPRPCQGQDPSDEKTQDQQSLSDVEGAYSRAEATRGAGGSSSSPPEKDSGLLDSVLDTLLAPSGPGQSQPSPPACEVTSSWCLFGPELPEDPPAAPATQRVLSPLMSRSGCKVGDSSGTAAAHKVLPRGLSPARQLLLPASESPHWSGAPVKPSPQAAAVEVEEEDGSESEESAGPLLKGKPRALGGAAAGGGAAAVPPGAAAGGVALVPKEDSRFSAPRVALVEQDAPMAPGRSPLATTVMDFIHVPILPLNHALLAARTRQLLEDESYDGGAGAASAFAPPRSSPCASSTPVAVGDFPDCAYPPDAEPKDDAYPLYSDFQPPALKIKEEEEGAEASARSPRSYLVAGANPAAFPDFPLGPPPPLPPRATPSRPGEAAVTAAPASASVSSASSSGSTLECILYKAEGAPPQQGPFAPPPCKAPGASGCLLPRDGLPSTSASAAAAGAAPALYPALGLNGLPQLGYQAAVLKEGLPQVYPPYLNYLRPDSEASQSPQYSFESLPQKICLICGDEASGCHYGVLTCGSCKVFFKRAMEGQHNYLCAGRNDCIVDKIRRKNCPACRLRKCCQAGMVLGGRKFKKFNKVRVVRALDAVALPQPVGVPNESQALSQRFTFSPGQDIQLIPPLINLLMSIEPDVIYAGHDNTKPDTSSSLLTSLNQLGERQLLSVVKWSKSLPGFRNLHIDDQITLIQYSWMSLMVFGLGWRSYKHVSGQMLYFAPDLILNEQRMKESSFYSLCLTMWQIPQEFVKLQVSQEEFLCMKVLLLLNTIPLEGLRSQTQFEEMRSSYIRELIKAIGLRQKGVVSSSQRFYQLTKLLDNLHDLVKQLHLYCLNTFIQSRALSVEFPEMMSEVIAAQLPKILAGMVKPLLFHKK
Sequence of Estrogen receptor (Homo sapiens) (P03372 whole entry, looked up): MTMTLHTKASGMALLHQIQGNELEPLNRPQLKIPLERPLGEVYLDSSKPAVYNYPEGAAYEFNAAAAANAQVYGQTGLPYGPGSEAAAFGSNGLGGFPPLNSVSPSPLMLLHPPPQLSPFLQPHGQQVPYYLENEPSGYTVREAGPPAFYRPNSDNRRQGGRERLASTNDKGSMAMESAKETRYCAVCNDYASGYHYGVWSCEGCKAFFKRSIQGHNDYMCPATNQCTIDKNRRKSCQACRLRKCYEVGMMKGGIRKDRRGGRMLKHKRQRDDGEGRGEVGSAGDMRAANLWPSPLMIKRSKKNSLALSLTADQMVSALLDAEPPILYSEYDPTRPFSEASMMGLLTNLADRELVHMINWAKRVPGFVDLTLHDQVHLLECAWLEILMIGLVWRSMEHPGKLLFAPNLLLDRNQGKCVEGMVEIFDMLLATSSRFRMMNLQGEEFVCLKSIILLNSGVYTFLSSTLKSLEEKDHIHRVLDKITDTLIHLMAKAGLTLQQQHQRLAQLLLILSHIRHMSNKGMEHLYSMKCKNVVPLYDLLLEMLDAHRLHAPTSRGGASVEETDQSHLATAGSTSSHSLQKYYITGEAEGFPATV

In the case of `O=[N+]([O-])c1ccc2c(c1)Cc1ccccc1-2`, the compound was classed as inactive in assay [1], in [2], in [3], in [4], in [5] and in assay [6]. Moreover, the outcome in [7], in assay [9], in assay [10], in [12], in assay [13] and in [14] was inactive. Also, in [15], the result was inactive. The AC50 – broadly, the midpoint of the concentration-response curve, whichever way the signal moves – in assay [8] was 25 µM (active); in assay [11], 31 µM (active); in assay [16] it was 26.8 µM (active).

As for `C=C1CC[C@H](O)C/C1=C/C=C1\CCC[C@]2(C)[C@@H]([C@H](C)CC[C@@H](O)C(C)(C)O)CC[C@@H]12`, the half-maximal activity concentration (AC50) is 20.1 µM (active) in assay [1]; 24.5 µM (active) in assay [2]; 26.9 µM (active) in [3]; 17.9 µM (active) in assay [4]; 22.5 µM (active) in assay [5]; 17.2 µM (active) in assay [6]. Further, in [7], the AC50 is 21.1 µM (active).

In the case of `CC1=Nc2ccccc2C1(C)C`, the compound was classed as inactive in [1], in [2], in assay [3], in assay [4], in assay [6] and in assay [7].

In the case of `O=c1[nH]c2cc(C(F)(F)F)c(N3CCOCC3)cc2n(CP(=O)(O)O)c1=O`, the outcome in assay [1], in assay [2], in assay [3], in assay [4] and in assay [7] was inactive.

With `COS(=O)(=O)C(F)(F)F`, the compound was classed as inactive in assay [1], in assay [2], in assay [3], in [4], in assay [6] and in assay [7].
